From PubChem BioAssay come the findings set out here.

Calls of active or inactive are those of the source.

The subject of experiment [1] is PRMT1 (protein arginine N-methyltransferase 1). Nature of the experiment: PRMT1 binders on small-molecule microarrays, primary screen, biochemical, small-molecule microarray, 635 nm fluorescence (AID 1088).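 Also: binding of Prmt1 protein to compounds spotted on small-molecule microarray slides.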 The conditions noted are these: small-molecule microarray binding, higher = more signal.
Experiment [2] can be described thus: yeast growth modulation, basal conditions, primary screen, YJM789 clinical isolate, OD600, 24 h (AID 1089).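 Also: growth of clinical yeast isolate S. cerevisiae YJM 789 seeded 1000 cells per well; test concentration not given here.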 As to conditions: S. cerevisiae YJM789 growth, higher = more signal, called active from +8 up or from −8 down.
Experiment [3] is described as follows: fission yeast growth modulation, primary screen, strain 972, OD600, 24 h, no modulator (AID 1090).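 Also: basal condition with compound alone and no growth modifier present; test concentration not given here.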 The conditions noted are these: S. pombe 972 growth, higher = more signal, called active from +8 up or from −8 down.
Experiment [4] is described as follows: S. cerevisiae growth modulation with rapamycin, primary screen, strain BY4716, OD600, 96 h (AID 1091). Also: test concentration not given here. The conditions noted are these: higher = more signal, called active from +8 up or from −8 down.
The target of experiment [5] is Torsin-1A-interacting protein 2 (Homo sapiens) (UniProt Q8NFQ8). In words: LULL1 binders on small-molecule microarray, primary screen, cell lysate, human LULL1 lysate, 635/667 nm fluorescence (AID 1092).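 Also: probe is lysate of COS7 cells overexpressing human LULL1; score merges per-feature 667 nm fluorescence with signal-to-noise.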 As to conditions: hLULL1 lysate binding, 635 nm fluorescence, higher = more signal.
Experiment [6] in a line: E. coli growth modulation, two-sided OD650, primary screen, E. coli filamentation project, strain DRC41, 24 h (AID 1093).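 Also: MC1000 strain lacking acrAB efflux and sulA so SOS filamentation is blocked; test concentration not given here.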 The conditions noted are these: OD650, 24 h, higher = more signal, called active from +8 up or from −8 down.
Experiment [7] can be described thus: small-molecule microarray binders of probe aLefty2, primary screen, biochemical, biotinylated probe, 635/667 nm fluorescence (AID 1094).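 Also: score merges spot fluorescence near 667 nm with spot signal-to-noise ratio.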 As to conditions: higher = more signal.
Experiment [8] relates to Noggin (protein binding on small-molecule microarray). Nature of the experiment: Noggin binders on small-molecule microarray, primary screen, biochemical, 635/667 nm fluorescence (AID 1095).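 Also: score merges 667 nm feature fluorescence with signal to noise over triplicate slides.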 As to conditions: 635 nm fluorescence, higher = more signal.
Experiment [9] has as its target Neurogenic locus notch homolog protein 3 (Homo sapiens) (UniProt Q9UM47). Nature of the experiment: NOTCH3 binders on small-molecule microarray, primary screen, biochemical, 635/667 nm fluorescence (AID 1096). The conditions noted are these: NOTCH3 binding, 635 nm fluorescence, higher = more signal.
Experiment [10] can be described thus: small-molecule microarray binders of probe aEGFR, primary screen, biochemical, biotinylated probe, 635/667 nm fluorescence (AID 1097).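 Also: probe is a biotinylated anti-EGFR antibody binding compounds printed on slides; score combines fluorescence near 667 nm and signal to noise of each spot.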 As to conditions: higher = more signal.
Experiment [11] relates to Plasmodium falciparum Sir2 (PF13_0152, Sir2A). In words: pfSir2 binders on small-molecule microarrays, primary screen, biochemical, small-molecule microarray, 635 nm fluorescence (AID 1098).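 Also: score merges spot fluorescence intensity with its signal-to-noise ratio.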 As to conditions: small-molecule microarray binding, fluorescence 635 nm; higher = more signal.
The nature of experiment [12]: small-molecule microarray binders of probe aDKK1, primary screen, biochemical, biotinylated probe, 635/667 nm fluorescence (AID 1099).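 Also: score merges 667nm spot fluorescence with signal to noise across triplicate slides; reference of the scale not given here.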 The conditions noted are these: higher = more signal.
A short description of experiment [13]: small-molecule microarray binders of probe aCHRDL2, primary screen, biochemical, biotinylated probe, 635/667 nm fluorescence (AID 1100). As to conditions: higher = more signal.
A short description of experiment [14]: splicing luciferase reporter signal modulators, primary screen, spliceosome inhibition project, cell-based, HEK293, splice +/- reporter (AID 1101).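 Also: HEK293 cells carrying a splicing-competent luciferase reporter gene; test concentration not given here.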 As to conditions: luminescence, 24 h, higher = more signal, called active from +8 up or from −8 down.
Experiment [15] has as its target Fibroblast growth factor 10 (Homo sapiens) (UniProt O15520). In words: FGF10 binders on small-molecule microarrays, primary screen, biochemical, small-molecule microarray, 635 nm fluorescence (AID 1102). The conditions noted are these: FGF10 binding, fluorescence 635 nm, higher = more signal.
In experiment [16] the test system is glycogen synthase kinase-3 (GSK3A per assay name; protocol says GSK3B). In words: GSK3 binders on small-molecule microarrays, primary screen, biochemical, small-molecule microarray, 635 nm fluorescence, GSK3A (AID 1103). Also: the record names both GSK3A and GSK3B. The conditions noted are these: small-molecule microarray binding, fluorescence 635 nm; higher = more signal.
In experiment [17] the target is Epidermal growth factor receptor (Homo sapiens) (UniProt P00533). In words: EGFR binders on small-molecule microarrays, primary screen, biochemical, small-molecule microarray, 635 nm fluorescence (AID 1104).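 Also: score merges 667 nm emission intensity with spot signal to noise over triplicate slides.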 As to conditions: EGFR binding, higher = more signal.
Experiment [18] deals with Follistatin-related protein 3 (Homo sapiens) (UniProt O95633). Nature of the experiment: FSTL3 binders on small-molecule microarrays, primary screen, biochemical, small-molecule microarray, 635 nm fluorescence (AID 1105).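 Also: score merges emission near 667 nm and signal to noise per printed spot across three slides.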 The conditions noted are these: FSTL3 binding, higher = more signal.
For experiment [19], the target named is Dickkopf-related protein 1 (Homo sapiens) (UniProt O94907). Nature of the experiment: DKK1 binders on small-molecule microarrays, primary screen, biochemical, small-molecule microarray, 635 nm fluorescence scan (AID 1106).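 Also: score merges emission near 667 nm with signal to noise over three replicate slides.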 The conditions noted are these: DKK1 binding, higher = more signal.
Experiment [20] relates to Inhibin beta A chain (activin A). In words: INHBA (activin A) binders on microarrays, primary screen, biochemical, small-molecule microarray, 635 nm fluorescence scan (AID 1107).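 Also: mouse activin A protein probed at 4.33 µg/mL on printed slides; score merges bound-protein fluorescence near 667 nm with spot signal-to-noise.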 The conditions noted are these: small-molecule microarray binding, higher = more signal.

Sequence of Neurogenic locus notch homolog protein 3 (Homo sapiens) (Q9UM47 whole entry, looked up): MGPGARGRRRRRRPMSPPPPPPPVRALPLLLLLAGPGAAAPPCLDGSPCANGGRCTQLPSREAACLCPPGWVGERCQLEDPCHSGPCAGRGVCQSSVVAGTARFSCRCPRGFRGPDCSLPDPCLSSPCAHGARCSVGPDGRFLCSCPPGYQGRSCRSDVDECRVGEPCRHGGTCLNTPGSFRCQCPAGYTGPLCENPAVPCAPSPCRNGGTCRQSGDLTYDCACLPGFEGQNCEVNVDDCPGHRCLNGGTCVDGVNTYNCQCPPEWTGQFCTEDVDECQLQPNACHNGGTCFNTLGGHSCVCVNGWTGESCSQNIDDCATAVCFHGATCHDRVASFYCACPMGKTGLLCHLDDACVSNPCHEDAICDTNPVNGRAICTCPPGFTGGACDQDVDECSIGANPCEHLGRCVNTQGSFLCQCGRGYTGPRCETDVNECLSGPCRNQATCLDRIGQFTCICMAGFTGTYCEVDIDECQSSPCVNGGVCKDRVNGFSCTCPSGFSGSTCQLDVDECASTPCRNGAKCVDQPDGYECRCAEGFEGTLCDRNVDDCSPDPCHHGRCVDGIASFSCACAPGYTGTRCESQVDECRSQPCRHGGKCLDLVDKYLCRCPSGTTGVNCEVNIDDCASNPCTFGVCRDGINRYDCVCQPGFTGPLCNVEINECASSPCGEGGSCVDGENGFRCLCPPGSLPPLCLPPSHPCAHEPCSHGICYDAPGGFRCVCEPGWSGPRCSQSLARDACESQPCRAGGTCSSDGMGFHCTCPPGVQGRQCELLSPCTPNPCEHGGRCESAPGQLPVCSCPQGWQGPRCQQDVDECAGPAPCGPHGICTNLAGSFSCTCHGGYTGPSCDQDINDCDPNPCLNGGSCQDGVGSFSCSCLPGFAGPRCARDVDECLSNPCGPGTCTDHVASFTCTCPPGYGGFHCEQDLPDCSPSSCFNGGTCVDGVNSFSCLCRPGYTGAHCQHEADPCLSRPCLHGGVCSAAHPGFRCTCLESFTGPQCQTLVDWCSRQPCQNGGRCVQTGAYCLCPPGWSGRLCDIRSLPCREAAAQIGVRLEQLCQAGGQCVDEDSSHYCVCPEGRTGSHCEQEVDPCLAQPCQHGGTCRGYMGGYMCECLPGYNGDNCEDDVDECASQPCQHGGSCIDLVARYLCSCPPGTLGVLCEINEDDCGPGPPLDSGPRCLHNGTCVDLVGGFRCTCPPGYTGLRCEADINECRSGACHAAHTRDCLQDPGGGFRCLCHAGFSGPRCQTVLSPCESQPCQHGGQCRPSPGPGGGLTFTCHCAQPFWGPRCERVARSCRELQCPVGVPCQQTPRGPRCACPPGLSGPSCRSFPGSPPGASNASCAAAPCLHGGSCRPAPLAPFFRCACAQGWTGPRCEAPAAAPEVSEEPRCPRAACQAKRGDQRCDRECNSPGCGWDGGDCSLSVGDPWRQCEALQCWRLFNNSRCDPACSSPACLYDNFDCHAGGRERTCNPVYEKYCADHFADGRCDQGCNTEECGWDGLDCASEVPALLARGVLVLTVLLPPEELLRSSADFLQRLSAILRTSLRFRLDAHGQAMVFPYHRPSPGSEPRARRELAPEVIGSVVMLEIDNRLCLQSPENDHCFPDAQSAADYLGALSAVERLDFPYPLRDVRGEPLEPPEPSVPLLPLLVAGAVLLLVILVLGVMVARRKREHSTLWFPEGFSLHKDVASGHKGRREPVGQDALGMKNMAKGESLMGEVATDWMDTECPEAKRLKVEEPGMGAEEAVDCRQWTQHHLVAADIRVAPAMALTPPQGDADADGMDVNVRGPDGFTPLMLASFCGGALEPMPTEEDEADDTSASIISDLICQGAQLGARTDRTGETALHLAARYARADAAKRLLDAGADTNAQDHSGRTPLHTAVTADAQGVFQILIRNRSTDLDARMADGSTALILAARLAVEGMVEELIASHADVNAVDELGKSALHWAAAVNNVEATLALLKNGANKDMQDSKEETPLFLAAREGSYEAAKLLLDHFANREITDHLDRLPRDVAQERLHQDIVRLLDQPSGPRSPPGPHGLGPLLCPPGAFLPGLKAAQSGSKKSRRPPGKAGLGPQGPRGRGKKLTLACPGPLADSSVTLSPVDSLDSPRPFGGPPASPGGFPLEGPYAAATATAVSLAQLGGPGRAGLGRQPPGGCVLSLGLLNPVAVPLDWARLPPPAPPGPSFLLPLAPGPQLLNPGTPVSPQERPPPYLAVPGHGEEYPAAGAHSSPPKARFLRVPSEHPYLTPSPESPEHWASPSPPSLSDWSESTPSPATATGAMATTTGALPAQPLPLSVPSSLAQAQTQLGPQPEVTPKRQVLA
Sequence of Fibroblast growth factor 10 (Homo sapiens) (O15520 whole entry, looked up): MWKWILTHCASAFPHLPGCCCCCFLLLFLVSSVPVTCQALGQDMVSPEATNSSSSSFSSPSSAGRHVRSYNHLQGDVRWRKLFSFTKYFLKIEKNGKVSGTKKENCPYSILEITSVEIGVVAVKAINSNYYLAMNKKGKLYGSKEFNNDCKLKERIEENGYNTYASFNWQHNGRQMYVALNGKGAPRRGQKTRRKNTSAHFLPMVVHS
Sequence of Epidermal growth factor receptor (Homo sapiens) (P00533 whole entry, looked up): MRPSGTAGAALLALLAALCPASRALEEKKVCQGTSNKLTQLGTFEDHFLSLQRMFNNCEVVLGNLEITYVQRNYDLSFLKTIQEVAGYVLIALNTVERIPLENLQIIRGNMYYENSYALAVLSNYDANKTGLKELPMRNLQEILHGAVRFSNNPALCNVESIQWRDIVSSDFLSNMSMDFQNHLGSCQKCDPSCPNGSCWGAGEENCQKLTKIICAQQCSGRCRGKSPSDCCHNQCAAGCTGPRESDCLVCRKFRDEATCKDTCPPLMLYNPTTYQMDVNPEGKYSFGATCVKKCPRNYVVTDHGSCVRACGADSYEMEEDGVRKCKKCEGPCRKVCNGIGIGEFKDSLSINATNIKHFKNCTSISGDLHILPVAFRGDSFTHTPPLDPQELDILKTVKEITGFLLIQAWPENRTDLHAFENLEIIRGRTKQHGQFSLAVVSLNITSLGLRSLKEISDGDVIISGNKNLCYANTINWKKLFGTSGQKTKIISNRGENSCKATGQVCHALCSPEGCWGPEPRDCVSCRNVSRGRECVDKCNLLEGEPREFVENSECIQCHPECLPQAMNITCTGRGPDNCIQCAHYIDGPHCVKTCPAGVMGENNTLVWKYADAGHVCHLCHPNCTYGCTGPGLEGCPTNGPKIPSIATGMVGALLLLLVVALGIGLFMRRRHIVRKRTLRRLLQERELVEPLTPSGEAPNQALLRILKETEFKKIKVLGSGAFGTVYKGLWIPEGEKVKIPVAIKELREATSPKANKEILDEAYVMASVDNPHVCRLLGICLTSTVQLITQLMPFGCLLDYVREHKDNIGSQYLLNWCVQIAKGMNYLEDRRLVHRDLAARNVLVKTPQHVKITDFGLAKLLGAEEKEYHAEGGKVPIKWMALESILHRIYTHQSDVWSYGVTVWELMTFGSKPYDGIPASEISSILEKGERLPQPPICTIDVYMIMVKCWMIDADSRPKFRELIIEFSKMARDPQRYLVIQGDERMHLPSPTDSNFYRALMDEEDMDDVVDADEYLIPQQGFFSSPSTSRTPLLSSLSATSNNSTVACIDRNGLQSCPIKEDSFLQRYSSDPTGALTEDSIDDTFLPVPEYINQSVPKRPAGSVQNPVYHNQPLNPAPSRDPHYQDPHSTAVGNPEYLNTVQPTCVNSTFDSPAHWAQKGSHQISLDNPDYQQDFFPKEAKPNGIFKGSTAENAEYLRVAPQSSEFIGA
Sequence of Follistatin-related protein 3 (Homo sapiens) (O95633 whole entry, looked up): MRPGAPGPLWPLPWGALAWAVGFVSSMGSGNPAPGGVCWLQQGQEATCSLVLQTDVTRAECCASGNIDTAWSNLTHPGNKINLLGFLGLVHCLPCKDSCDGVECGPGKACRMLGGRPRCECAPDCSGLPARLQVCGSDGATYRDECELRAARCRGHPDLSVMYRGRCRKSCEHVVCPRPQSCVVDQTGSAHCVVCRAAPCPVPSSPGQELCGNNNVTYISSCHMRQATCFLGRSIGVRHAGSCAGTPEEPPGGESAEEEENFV
Sequence of Torsin-1A-interacting protein 2 (Homo sapiens) (Q8NFQ8 whole entry, looked up): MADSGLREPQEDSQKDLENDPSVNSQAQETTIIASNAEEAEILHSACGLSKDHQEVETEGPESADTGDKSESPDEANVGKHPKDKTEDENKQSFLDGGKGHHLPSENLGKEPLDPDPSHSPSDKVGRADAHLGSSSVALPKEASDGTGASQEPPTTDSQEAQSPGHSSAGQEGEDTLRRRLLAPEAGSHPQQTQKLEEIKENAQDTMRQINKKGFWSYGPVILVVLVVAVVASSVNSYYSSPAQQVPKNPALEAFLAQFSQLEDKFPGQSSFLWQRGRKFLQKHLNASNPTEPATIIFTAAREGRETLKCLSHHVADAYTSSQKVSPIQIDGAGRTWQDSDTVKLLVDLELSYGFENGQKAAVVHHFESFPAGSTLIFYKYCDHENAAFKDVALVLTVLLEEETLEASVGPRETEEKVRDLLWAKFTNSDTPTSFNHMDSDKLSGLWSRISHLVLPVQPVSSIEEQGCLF
Sequence of Dickkopf-related protein 1 (Homo sapiens) (O94907 whole entry, looked up): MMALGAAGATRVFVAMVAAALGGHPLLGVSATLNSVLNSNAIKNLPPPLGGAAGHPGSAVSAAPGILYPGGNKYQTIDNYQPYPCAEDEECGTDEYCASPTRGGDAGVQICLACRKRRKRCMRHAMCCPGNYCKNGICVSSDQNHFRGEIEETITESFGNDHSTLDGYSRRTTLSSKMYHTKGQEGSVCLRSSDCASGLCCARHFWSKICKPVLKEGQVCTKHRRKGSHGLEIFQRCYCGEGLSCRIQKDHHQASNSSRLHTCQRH

Consider `COC(=O)[C@@]1(Cc2ccc(OC)cc2)[C@H]2c3cc(C(=O)N(C)C)n(Cc4ccc(C)c(F)c4F)c3C[C@H]2CN1C(=O)c1ccccc1`, for which the composite z-score was 0.223 in [1]; 2.84 in experiment [5]; 0.146 in [7]; -0.268 in experiment [8]; 0.797 in [9]; -0.0972 in [10]. In addition, the composite z-score in experiment [11] is 0.274; in experiment [12], 0.627; in experiment [13], 0.993; in experiment [15], 0.0253; in [16], -0.109; in experiment [17], -0.902. For the same molecule, the composite z-score in experiment [18] is 0.0502; in experiment [19], -1.11; in experiment [20], 0.781. Further, the z-score was 1.14 (inactive) in experiment [2]; 0.491 (inactive) in [3]; 0.972 (inactive) in [4]; -0.716 (inactive) in [6]; -1.25 (inactive) in experiment [14].
For the molecule `COC(=O)C1=C(C)N(Cc2ccccc2)c2c(C(=O)OC)c(C(=O)OC)c(C(=O)OC)c(=O)n2[C@@H]1c1ccccc1`, the composite z-score in [1] is 0.269; in experiment [5], 0.309; in [7] it was -0.195; in experiment [8], 0.433; in experiment [9], 0.699; in [10] it was -0.065. Also, the composite z-score in experiment [11] is 0.119; in [12], -0.056; in [13], -0.32; in experiment [15] it was 0.583; in experiment [16], 0.37; in experiment [17] it was 0.12. For the same molecule, the composite z-score in [18] is 0.287; in experiment [19] it was 0.436; in experiment [20], 0.16. In addition, the z-score is -0.677 (inactive) in [2]; -1.75 (inactive) in [3]; -0.389 (inactive) in [4]; 0.535 (inactive) in experiment [6]; -0.449 (inactive) in experiment [14].
In the case of `C#CCCCON=C1C[C@@H](O)[C@@H](O)[C@@H]2[C@@H]3C(=O)N(Cc4ccc5c(c4)OCO5)C(=O)[C@@H]3CC[C@H]12`, the composite z-score in [1] was 1.01; in experiment [5] it was 2.79; in experiment [7], -0.0835; in [8], 1.66; in experiment [9], 0.513; in [10], -0.02. For the same molecule, the composite z-score in experiment [11] is 0.419; in experiment [12], -0.254; in experiment [13], -0.463; in experiment [15], 1.34; in [16] it was 0.253; in [17], 0.328. Besides, the composite z-score was 0.578 in [18], 0.59 in experiment [19] and -0.345 in experiment [20]. The z-score was -0.216 (inactive) in experiment [2]; 0.518 (inactive) in experiment [3]; -0.257 (inactive) in [4]; 0.523 (inactive) in experiment [6]; -0.16 (inactive) in experiment [14].
For the molecule `COC(=O)Cn1c(C(=O)N2CCCC2)cc2c1C[C@H]1CN(C(=O)c3ccccc3)[C@@](Cc3ccc(OC)cc3)(C(=O)OC)[C@@H]21`, the composite z-score in experiment [1] is -0.709; in [5], 3.24; in experiment [7] it was 0.531; in experiment [8] it was -1.02; in [9], 1.13; in experiment [10], 0.434. For the same molecule, the composite z-score worked out at 0.41 in [11]; 1.37 in experiment [12]; 1.1 in experiment [13]; 0.388 in experiment [15]; 0.203 in [16]; 0.559 in [17]. Further, the composite z-score is 0.348 in [18], -0.467 in [19] and 1.04 in [20]. In addition, the z-score in [2] is 0.742 (inactive); in experiment [3], 1.39 (inactive); in experiment [4], 2.75 (inactive); in experiment [6], -0.485 (inactive); in experiment [14] it was -1.76 (inactive).
On to `COc1cc2c(cc1OC)CN(C(=O)[C@H]1[C@@H]3C(=O)O[C@@H](c4ccccc4)[C@@H](c4ccccc4)N3[C@@H](c3ccccc3OCCO)[C@]13C(=O)Nc1ccc(C#CC4(O)CCCCCC4)cc13)CC2`, for which the composite z-score in experiment [1] stood at 1.55; in experiment [5], 2.83; in experiment [7] it was 0.0028; in experiment [8] it was 1.19; in [9], 1.11; in experiment [10] it was 0.0965. Also, the composite z-score in experiment [11] came to 1.6; in [12], 0.329; in [13], 0.453; in [15] it was 1.06; in experiment [16], 1.3; in experiment [17], 0.525. The composite z-score in experiment [18] is 0.564; in experiment [19], 0.693; in [20], 0.113. Moreover, the z-score in [2] is 1.71 (inactive); in experiment [3], 0.519 (inactive); in experiment [4] it was 4.28 (inactive); in experiment [6], 2.54 (inactive); in experiment [14] it was -1.16 (inactive).
